Laboratory results from PubChem BioAssay (Tox21).
Inconclusive results are not listed. The source made the active and inactive calls. Unless noted, calls follow the shape of the full dose curve.

Experiments:
[1] = Nuclear factor erythroid 2-related factor 2/antioxidant responsive element (Nrf2/ARE) small molecule agonists: qHTS cell viability counter screen in human keratinocytes (AID 1919968; active = well fitted curve in the direction sought with a large enough effect in the repeat runs; an effect the other way counts as inactive or inconclusive; also: nearly all actives have a fitted effect of over 55% in size)
Summary of the method: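 Parallel cytotoxicity read: KeratinoSens HaCaT cells, compound treatment 23 h, viability by CellTiter-Fluor fluorescence 1 h post-reagent.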

[2] = Nuclear factor erythroid 2-related factor 2/antioxidant responsive element (Nrf2/ARE) small molecule agonists: luciferase reporter gene qHTS assay in human keratinocytes (AID 1919969); also: nearly all actives have a fitted effect of over 35% in size
[3] = molecular target: Gonadotropin-releasing hormone receptor (Homo sapiens) (UniProt P30968); assay: Human gonadotropin-releasing hormone receptor (GnRHR) small molecule agonists, calcium flux assay in GnRHR-HEK293 cells (AID 1920063); also: nearly all actives have a fitted effect of over 35% in size
Summary of the method: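 Calcium flux, agonist mode, human GnRHR stably integrated in HEK293; dye 1 h at 37 C before compound; Ex/Em=480/540 kinetic read, 3 min; 15 concentrations, triplicate.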

[4] = molecular target: KiSS-1 receptor (Homo sapiens) (UniProt Q969F8); assay: Human kisspeptin (KISS1R) small molecule agonists, calcium flux assay in KISS1R-HEK293 cells (AID 1920064; active = well fitted curve in the direction sought with a large enough effect in the repeat runs; an effect the other way counts as inactive or inconclusive)
Summary of the method: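 Triplicate 15-concentration series were applied to dye-loaded human KISS1R HEK293 cells, and agonist-evoked calcium fluorescence was captured for 3 min.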

[5] = G protein-coupled receptor (GPCR) small molecule agonists, calcium flux assay: HEK293 wild type cell line counter screen (AID 1920065)
Summary of the method: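 Non-specific calcium responders were flagged by adding DMSO-dissolved compounds to dye-loaded cells and reading 480/540 nm fluorescence each second for 3 min; ATP served as positive control.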

[6] = p53 small molecule agonists, cell-based qHTS assay with human liver microsomes: qHTS cell viability counter screen (AID 1963579); also: nearly all actives have a fitted effect of over 45% in size
Summary of the method: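 Tox21 library compounds, delivered from DMSO stocks, were tested on p53RE-bla cells together with 0.5 mg/mL human liver microsomes and 0.5 mg/mL NADPH (final) over 16 h at 37 C; CellTiter-Glo luminescence served as the cytotoxicity measure.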

[7] = p53 small molecule agonists, cell-based qHTS assay with rat liver microsomes: qHTS cell viability counter screen (AID 1963580); also: nearly all actives have a fitted effect of over 45% in size
Summary of the method: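 Cytotoxicity counter screen: intracellular ATP read by CellTiter-Glo luminescence in the p53 reporter wells. HCT-116 p53RE-bla cells were treated for 16 h at 37 C alongside rat liver microsomes and NADPH, each 0.5 mg/mL final.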

[8] = p53 small molecule agonists, cell-based qHTS assay: qHTS cell viability counter screen (AID 1963581); also: nearly all actives have a fitted effect of over 45% in size
Summary of the method: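 Multiplexed with the reporter read, a CellTiter-Glo step (30 min, room temperature) gauges ATP-based viability of HCT-116 p53RE-bla cells after 16 h compound incubation at 37 C.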

[9] = molecular target: 5-hydroxytryptamine receptor 2A (Homo sapiens) (UniProt P28223); assay: 5-hydroxytryptamine receptor 2A (HTR2A) small molecule antagonists, cell-based qHTS assay (AID 1963586); also: nearly all actives have a fitted effect of over 45% in size
Summary of the method: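 CHO cells stably expressing human HTR2A were plated for 18 h at 37 C, then loaded with calcium dye for 1 h. Compounds were preincubated 5 min at room temperature before DOI (4 nM solution) was added. Kinetic fluorescence was read for 3 min.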

[10] = molecular target: 5-hydroxytryptamine receptor 2A (Homo sapiens) (UniProt P28223); assay: 5-hydroxytryptamine receptor 2A (HTR2A) small molecule agonists, cell-based qHTS assay (AID 1963587); also: nearly all actives have a fitted effect of over 30% in size
Summary of the method: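 Kinetic calcium-flux fluorescence (2 min, 1 sec intervals) after compound addition in agonist mode. HTR2A-CHO cells were cultured 18 h, then dye-loaded 1 h at 37 C.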

[11] = molecular target: Muscarinic acetylcholine receptor M1 (Homo sapiens) (UniProt P11229); assay: Cholinergic receptor muscarinic 1 (CHRM1) small molecule antagonists, cell-based qHTS assay (AID 1963588); also: nearly all actives have a fitted effect of over 40% in size
Summary of the method: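 Compounds were tested at 15 concentrations in three independent runs. Dye-loaded CHRM1-CHO cells were exposed 5 min at room temperature before stimulation by acetylcholine added at 50nM. Intracellular calcium was read kinetically on FDSS for 3 min.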

[12] = molecular target: Muscarinic acetylcholine receptor M1 (Homo sapiens) (UniProt P11229); assay: Cholinergic receptor muscarinic 1 (CHRM1) small molecule agonists, cell-based qHTS assay (AID 1963589); also: nearly all actives have a fitted effect of over 35% in size
Summary of the method: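 qHTS, 15-point titration, 3 independent runs: compounds pin-transferred onto dye-loaded CHRM1-CHO cells (human M1), calcium fluorescence followed every second to detect agonism.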

[13] = cAMP Responsive Elements (CRE) small molecule agonists, cell-based qHTS assay (AID 1963590)
Summary of the method: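 Quantitative HTS for CRE agonists: HEK 293T CRE-bla cells, overnight plating, 3 h compound incubation at 37 C/5% CO2, then 2 h room-temperature LiveBLAzer B/G FRET substrate loading.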

[14] = cAMP Responsive Elements (CRE) small molecule antagonists, cell-based qHTS assay (AID 1963591; active = well fitted inhibition curve with a large enough effect in the signal ratio in the repeat runs, not every such curve was filed as active; the % refers to the signal ratio)
Summary of the method: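 Fluorescence intensity from cleaved LiveBLAzer B/G substrate (2 h, room temperature) quantified CRE-bla activity in HEK 293T cells exposed 3 h to compound with 0.25 uM final NKH477.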

[15] = molecular target: Beta-2 adrenergic receptor (Homo sapiens) (UniProt P07550); assay: Adrenergic beta2 receptor (ADRB2) small molecule antagonists, cell-based qHTS assay (AID 1963592); also: series mostly up to about 92 µM; nearly all actives have a fitted effect of over 50% in size
Summary of the method: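 Assay format: CHO-ADRB2 cells, 18-20hr seeding at 37C/5% CO2, then compound plus 1nM isoproterenol agonist mix for 0.5hr RT. Homogeneous time-resolved fluorescence cAMP detection after 1hr, expressed as 665/615 nm ratio.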

[16] = molecular target: D(2) dopamine receptor (Homo sapiens) (UniProt P14416); assay: Dopamine D2 receptor (DRD2) small molecule agonists, cell-based qHTS assay (AID 1963594); also: nearly all actives have a fitted effect of over 35% in size
Summary of the method: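 cAMP accumulation in DRD2-HEK293 cells measured by HTRF after 1 h detection; compounds added 10 min before NKH477 (200nM […]) forskolin-analogue stimulation, 30 min at room temperature, with Ro20-1724 present at 0.1 mM final.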

[17] = molecular target: D(2) dopamine receptor (Homo sapiens) (UniProt P14416); assay: Dopamine D2 receptor (DRD2) small molecule antagonists, cell-based qHTS assay (AID 1963595; active = well fitted inhibition curve with a large enough effect in the signal ratio in the repeat runs, with a control signal flat; the % refers to the signal ratio)
Summary of the method: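 HEK293 cells stably expressing DRD2 were preincubated with 0.1 mM Ro20-1724, then with compound for 10 min at room temperature. Cells were stimulated with 200 nM NKH477 plus 12 nM quinpirole for 30 min, and cAMP was read by HTRF.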

Measured: Potency

Chain of Gonadotropin-releasing hormone receptor (Homo sapiens) (P30968 whole entry, looked up): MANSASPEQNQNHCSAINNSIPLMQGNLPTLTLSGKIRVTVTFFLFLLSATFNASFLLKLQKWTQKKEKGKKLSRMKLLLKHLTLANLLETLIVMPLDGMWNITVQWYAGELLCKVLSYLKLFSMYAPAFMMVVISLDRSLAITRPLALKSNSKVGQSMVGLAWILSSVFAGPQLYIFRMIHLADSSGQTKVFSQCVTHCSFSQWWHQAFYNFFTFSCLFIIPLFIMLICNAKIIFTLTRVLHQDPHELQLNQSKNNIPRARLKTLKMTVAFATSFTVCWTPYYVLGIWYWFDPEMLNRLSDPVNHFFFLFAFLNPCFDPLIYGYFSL
Chain of D(2) dopamine receptor (Homo sapiens) (P14416 whole entry, looked up): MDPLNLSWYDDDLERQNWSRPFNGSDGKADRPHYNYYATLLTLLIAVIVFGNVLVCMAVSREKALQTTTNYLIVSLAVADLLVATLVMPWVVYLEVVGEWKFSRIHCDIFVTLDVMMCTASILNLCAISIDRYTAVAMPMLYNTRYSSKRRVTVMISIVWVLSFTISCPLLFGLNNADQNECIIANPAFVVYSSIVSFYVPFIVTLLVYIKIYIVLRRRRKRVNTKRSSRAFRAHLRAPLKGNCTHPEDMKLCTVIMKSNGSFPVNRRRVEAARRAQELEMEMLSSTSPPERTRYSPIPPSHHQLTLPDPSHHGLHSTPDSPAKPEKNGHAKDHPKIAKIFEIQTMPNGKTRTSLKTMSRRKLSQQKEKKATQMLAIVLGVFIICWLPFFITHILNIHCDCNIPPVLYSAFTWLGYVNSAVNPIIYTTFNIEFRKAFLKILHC
Chain of KiSS-1 receptor (Homo sapiens) (Q969F8 whole entry, looked up): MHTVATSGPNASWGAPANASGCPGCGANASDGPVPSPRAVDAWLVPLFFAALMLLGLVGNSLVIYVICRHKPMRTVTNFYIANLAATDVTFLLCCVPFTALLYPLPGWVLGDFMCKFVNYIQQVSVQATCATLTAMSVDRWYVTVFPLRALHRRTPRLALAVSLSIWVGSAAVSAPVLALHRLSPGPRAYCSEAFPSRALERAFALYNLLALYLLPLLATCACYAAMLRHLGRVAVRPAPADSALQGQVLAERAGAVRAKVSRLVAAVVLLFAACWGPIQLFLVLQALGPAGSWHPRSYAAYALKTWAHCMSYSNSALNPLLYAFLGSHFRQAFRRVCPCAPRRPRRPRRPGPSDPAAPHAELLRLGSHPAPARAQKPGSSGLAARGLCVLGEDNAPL
Chain of 5-hydroxytryptamine receptor 2A (Homo sapiens) (P28223 whole entry, looked up): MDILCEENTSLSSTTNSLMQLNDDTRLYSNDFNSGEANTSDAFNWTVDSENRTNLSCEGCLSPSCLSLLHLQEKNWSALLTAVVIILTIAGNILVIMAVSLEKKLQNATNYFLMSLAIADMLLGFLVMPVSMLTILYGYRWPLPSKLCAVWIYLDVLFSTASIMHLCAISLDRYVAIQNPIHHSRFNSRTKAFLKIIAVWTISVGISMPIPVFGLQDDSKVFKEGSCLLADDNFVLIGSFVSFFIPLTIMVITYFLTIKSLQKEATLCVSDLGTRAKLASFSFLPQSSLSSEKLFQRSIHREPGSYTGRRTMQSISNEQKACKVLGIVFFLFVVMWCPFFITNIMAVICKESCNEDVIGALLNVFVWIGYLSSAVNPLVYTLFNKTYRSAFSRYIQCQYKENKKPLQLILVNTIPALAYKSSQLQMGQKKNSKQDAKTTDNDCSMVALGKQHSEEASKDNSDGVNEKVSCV
Chain of Muscarinic acetylcholine receptor M1 (Homo sapiens) (P11229 whole entry, looked up): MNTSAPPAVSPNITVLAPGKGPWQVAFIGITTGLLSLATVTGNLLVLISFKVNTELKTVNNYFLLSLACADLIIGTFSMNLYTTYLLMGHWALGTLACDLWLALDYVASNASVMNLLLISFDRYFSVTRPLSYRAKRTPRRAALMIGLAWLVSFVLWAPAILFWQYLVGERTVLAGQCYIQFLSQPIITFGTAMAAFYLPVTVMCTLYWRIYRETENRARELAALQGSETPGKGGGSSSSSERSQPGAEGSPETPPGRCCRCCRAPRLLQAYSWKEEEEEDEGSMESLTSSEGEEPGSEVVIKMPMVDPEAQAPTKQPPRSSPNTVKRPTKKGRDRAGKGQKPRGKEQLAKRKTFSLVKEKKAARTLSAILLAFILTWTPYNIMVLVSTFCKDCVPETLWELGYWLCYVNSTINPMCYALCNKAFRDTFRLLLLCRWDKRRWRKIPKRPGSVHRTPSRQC
Chain of Beta-2 adrenergic receptor (Homo sapiens) (P07550 whole entry, looked up): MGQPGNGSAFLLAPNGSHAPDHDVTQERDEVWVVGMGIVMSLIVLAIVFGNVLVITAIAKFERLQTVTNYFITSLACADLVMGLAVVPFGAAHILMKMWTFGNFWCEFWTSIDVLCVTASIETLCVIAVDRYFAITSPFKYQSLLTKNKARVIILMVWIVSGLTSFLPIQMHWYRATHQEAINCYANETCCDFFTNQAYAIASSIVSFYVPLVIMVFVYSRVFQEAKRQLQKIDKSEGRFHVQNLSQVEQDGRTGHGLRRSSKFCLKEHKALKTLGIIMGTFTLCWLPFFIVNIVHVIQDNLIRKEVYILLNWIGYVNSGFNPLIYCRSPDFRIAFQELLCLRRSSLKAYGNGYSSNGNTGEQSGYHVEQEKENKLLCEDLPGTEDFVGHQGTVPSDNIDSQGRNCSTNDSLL

CN1C(C)(C)CC(O)CC1(C)C
inactive: all assays above

Cc1ccccc1OCC(=O)O
inactive: all assays above

OC1CCCCC1c1ccccc1 (centres undefined)
inactive: all assays above

CCCCCCCCS(=O)(=O)O
inactive: all assays above

O=C1NCC2(CCN(CCc3ccccc3)CC2)O1
inactive: all assays above

Cc1cccc(C)c1NC(=O)CN(CC(=O)O)CC(=O)O
inactive: all assays above

CCC(C)N (centres undefined)
inactive: all assays above
